Source: PubChem BioAssay (several laboratories)
Only some compounds are listed: those with a hit (about 4.2% of all), similar ones and a draw of the others.
RecA splice inh: inhibitors of M. tuberculosis RecA intein splicing. actives 0.75% (n = 290,000). inhibition, % (no concentration beside the values). cell-free RecA intein splicing, fluorescence. P9WHJ3; in the data active means inhibition above about 30%
Target sequence (P9WHJ3 whole entry, looked up, canonical isoform): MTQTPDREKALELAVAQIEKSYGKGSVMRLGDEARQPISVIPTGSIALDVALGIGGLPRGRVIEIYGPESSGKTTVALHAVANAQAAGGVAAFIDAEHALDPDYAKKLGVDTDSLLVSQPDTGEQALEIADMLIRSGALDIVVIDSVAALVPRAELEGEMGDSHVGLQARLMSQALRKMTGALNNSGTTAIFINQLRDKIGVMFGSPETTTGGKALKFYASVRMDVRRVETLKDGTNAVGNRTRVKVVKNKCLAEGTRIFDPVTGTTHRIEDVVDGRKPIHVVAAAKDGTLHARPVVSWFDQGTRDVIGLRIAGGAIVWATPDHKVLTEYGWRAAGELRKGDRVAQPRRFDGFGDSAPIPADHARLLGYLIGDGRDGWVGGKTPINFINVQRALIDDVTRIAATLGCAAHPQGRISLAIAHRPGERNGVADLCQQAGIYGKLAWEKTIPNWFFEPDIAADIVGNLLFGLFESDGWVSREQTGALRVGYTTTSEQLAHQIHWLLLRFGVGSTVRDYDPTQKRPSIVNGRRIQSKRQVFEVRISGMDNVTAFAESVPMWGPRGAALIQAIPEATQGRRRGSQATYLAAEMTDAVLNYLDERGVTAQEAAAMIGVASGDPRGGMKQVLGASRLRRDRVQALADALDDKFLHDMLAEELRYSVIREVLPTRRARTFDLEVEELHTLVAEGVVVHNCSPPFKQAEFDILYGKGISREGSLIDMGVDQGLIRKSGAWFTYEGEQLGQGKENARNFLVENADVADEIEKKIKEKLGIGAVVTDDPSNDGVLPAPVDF
Mtb FBA inh: inhibits M. tuberculosis FBA enzyme; P9WQA3; purified M. tuberculosis FBA, fluorescence read-out; inhibition, % at 1 µM; actives 2.3% (n = 360,000); in the data active means inhibition above about 27%
CCHF vOTU inh: CCHFV vOTU protease inhibition; actives 0.55% (n = 370,000); inhibition, % at 11.5 µM; Pep-AMC fluorescence
GDH-TPI counter: GDH-TPI coupled enzyme inhibition counter-screen. GDH-TPI coupled enzyme counterscreen, NADH absorbance. inhibition, % at 4.8 µM. actives 1.2% (n = 360,000)
GFP chromophore: counter-screen: blocks GFP chromophore formation | shares compounds with RecA splice inh | cell-free GFP chromophore formation, fluorescence | EC50, µM | actives 83% (n = 2,100) | AID 434968; call rule not given here
Large screens that a line does not name were inactive (follow-up assays come after a bar, where shown). Unless noted, no stated cut-off is given here; in the data, active means inhibition above about 30%; inactive means the rest.

COc1ccccc1C1C(C(=O)c2cc3ccccc3o2)=C(O)C(=O)N1c1cc(C)on1 (centres undefined)	GDH-TPI counter 31.3
COc1ccccc1NC(=O)C1=C(C)N(c2ccccc2)C(=S)NC1c1cccc(C(F)(F)F)c1 (centres undefined)	none
Cc1ccc(S(=O)(=O)Nc2ccccc2C(=O)NCC2CCCO2)cc1 (centres undefined)	none (no result: Mtb FBA inh, GDH-TPI counter)
CC(C)(C)OC(=O)N1CC=C2C(C#N)=C(N)C(C#N)(C#N)C(c3cccs3)C2C1 (centres undefined)	RecA splice inh 53 | GFP chromophore 10
Cc1cccc(C2=NN(c3ccccc3)[C@@H](C(=O)N3CCOC3=O)[C@@H]2c2ccc([N+](=O)[O-])cc2)c1	none (no result: RecA splice inh)
CC1(C)c2ssc(=S)c2-c2ccccc2N1C(=O)CSC1=NCCS1	RecA splice inh 51 | GFP chromophore 4.6
O=C1C(Cl)=C(N2CCOCC2)C(=O)N1c1ccc(Br)cc1	RecA splice inh 53 | GFP chromophore 2.5
COc1cc(/C=C2/SC(=S)NC2=O)ccc1OS(=O)(=O)c1ccc(C)cc1	RecA splice inh 36 (no result: CCHF vOTU inh) | GFP chromophore 23
O=C(OCn1ncc(Cl)c(Cl)c1=O)c1cccc(C(F)(F)F)c1	RecA splice inh 94 (no result: CCHF vOTU inh) | GFP chromophore 1.6
CS(=O)(=O)c1ccc(S(=O)CC(=O)Oc2ccc(Cl)cc2)c([N+](=O)[O-])c1 (centres undefined)	none (no result: Mtb FBA inh, CCHF vOTU inh, GDH-TPI counter)
N#C/C(=N\Nc1ccc(S(=O)(=O)N2CCc3ccccc32)cc1)C(N)=S	RecA splice inh 31 | GFP chromophore 32
O=C1NC(=S)NC1=Cc1ccco1	none (no result: RecA splice inh)
COC(=O)[C@H]1C[C@@]2(c3ccccc3)c3ccccc3N[C@H]2N1	none (no result: RecA splice inh, Mtb FBA inh, GDH-TPI counter)
CCCc1noc2c1C(c1ccoc1)C(C#N)=C(N)N2 (centres undefined)	RecA splice inh 79 | GFP chromophore inactive
O=C1C[C@@H](C(=O)Nc2ccc(Cl)cc2)[C@@H](c2ccccc2)O1	none (no result: RecA splice inh, Mtb FBA inh, GDH-TPI counter)
O=C(CSCc1ccc([N+](=O)[O-])cc1)N/N=C/c1cccnc1	RecA splice inh 38 | GFP chromophore inactive
O=[N+]([O-])c1cc(C(F)(F)F)ccc1N1CCCC(O)C1 (centres undefined)	none
COc1cc(Cl)ccc1OC1(C)CCN(Cc2cccc(OC)c2OC)C1 (centres undefined)	none (no result: RecA splice inh)
O=C1N=C(N2CCN(c3ccccc3)CC2)S/C1=C\c1ccco1	none
O=c1cc(-c2cccc3ccccc23)[nH][nH]1	RecA splice inh 93 | GFP chromophore 3.5
N#CC(C#N)=C1C=CC=CN1/C(=C\c1ccco1)C(=O)c1ccc(-c2ccccc2)cc1	none (no result: RecA splice inh)
Cc1ccc(CNC(=O)c2ccc(C)c(S(=O)(=O)N3CCCCC3)c2)cc1	none (no result: RecA splice inh)
N#CC1=C(N)N(c2ccccc2)C(c2cccc([N+](=O)[O-])c2)C1(C#N)C#N (centres undefined)	RecA splice inh 39 | GFP chromophore 24
N#Cc1cc(-c2ccccc2)nc(Oc2ccccc2)n1	RecA splice inh 60.3 | GFP chromophore 32.8
C[C@@H]1C(c2ccc(F)cc2)=NN(c2ccccc2)[C@H]1C(=O)N1CCOC1=O	none (no result: RecA splice inh)
CCc1nc2c(OCC=C(C)C)cccn2c1N(C)C(=O)c1ccc(OC)cc1	none (no result: RecA splice inh)
COc1ccc(C(C)(C)C)cc1NC(=O)COC(=O)c1cc(SC)ccc1Cl	none
c1cn2c(Nc3ccc4c(c3)OCCO4)c(-c3ccc(N4CCOCC4)cc3)nc2cn1	GDH-TPI counter 40
FC(F)(F)c1ccc2c(c1)N(CCCN1CCN(CCCl)CC1)c1ccccc1S2	RecA splice inh 63 | GFP chromophore 17
Cc1ccccc1N1C(=O)C(Cl)=C(N2CCOCC2)C1=O	RecA splice inh 59 | GFP chromophore 12
On1c2c(c3c4nonc4ccc31)CCCC2	none (no result: Mtb FBA inh, CCHF vOTU inh, GDH-TPI counter)
Cc1ccc(N2C(=O)C(Cl)=C(N3CCOCC3)C2=O)c(C)c1	RecA splice inh 60 | GFP chromophore 11
Cn1ncnc2c(=O)n(C)c(=O)nc1-2	RecA splice inh 97 (no result: CCHF vOTU inh) | GFP chromophore 0.09
O=C(NCc1cccs1)C1CCCN(S(=O)(=O)c2ccccc2)C1 (centres undefined)	none (no result: RecA splice inh, Mtb FBA inh, GDH-TPI counter)
CCOC(=O)c1sc(C)c2c(=O)n(CCc3ccccc3)nnc12	none
c1ccc(-c2nnc(-c3ccccn3)nc2NC2CCCCC2)cc1	RecA splice inh 38 | GFP chromophore 23
COc1ccc(C(C(=O)NC2CCCCC2)N(C(=O)CCl)c2ccc(Cl)cc2)cc1 (centres undefined)	RecA splice inh 67 (no result: CCHF vOTU inh) | GFP chromophore inconclusive
